Shown are actives, neighbours in structure and some others; about 21% of the full set was active somewhere.
HCV inh – inhibitors of hepatitis C virus infection. hit rate 3.4% among 340,000. Huh7.5.1 HCVcc-Cre infection, luciferase reporter, 44 h. Potency, µM (doses to about 41.8 µM), without a hit: at the highest dose activity change, negative = inhibition, actives largely listed as inhibitors. AID 651820; also: potency is read from the fitted curve at half-maximal effect; % is scaled to controls: 0 for no effect and ±100 for the full control effect
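Luciferase read-out (15 sec integration) after a 15 min room-temperature substrate step quantifies HCVcc-Cre infection. Cells, 1,000 per well, had compound added 4 h post-plating, then virus at ~0.5 moi, and were cultured 44 h.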
Pf growth 96h – P. falciparum growth inhibition at 96 hours. P. falciparum luciferase reporter growth, 96 h. Potency, µM (titrated, usually from 28.7 µM), for the others: at the top dose activity change, negative = inhibition, actives largely listed as inhibitors. hit rate 6.9% among 320,000; also: potency is read from the fitted curve at half-maximal effect; % is scaled to controls: 0 for no effect and ±100 for the full control effect
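Erythrocytes infected with luciferase-expressing P. falciparum were dispensed at 2% hematocrit and 0.05% parasitemia (final), then incubated with compounds 96 hours at 37 C in 5% CO2. Luminescence after detection reagent addition reported growth.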
Pf growth 48h – P. falciparum growth inhibition at 48 hours (one generation) | P. falciparum luciferase growth in erythrocytes, 48 h | Potency, µM (doses to about 28.7 µM), without a hit: at the top dose activity change, negative = inhibition, usual class: inhibitors | hit rate 5.9% among 310,000; also: potency is read from the fitted curve at half-maximal effect; % is scaled to controls: 0 for no effect and ±100 for the full control effect
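Growth was read as firefly luciferase luminescence after a 48 h, 37 C, 5% CO2 exposure of compounds to reporter-bearing P. falciparum cultures (0.1% parasitemia, 2% hematocrit final) in Albumax-supplemented RPMI 1640.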
HCMV inh – inhibitors of human cytomegalovirus | AID 1259415 | activity change, negative = inhibition, % at 57.5 µM | hit rate 4.5% among 410,000 | HFF cells, HCMV-luciferase reporter, 72 h; hits give low values; in the data active = activity change below about -60%; inconclusive = no clear call, values can overlap the other calls; inactive = above about -39%; also: % is scaled to controls: 0 for no effect and ±100 for the full control effect
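Compounds were evaluated in HFFs infected with an HCMV luciferase reporter virus (MOI 1 PFU/cell). Luciferase in lysates collected 72 h post infection served as the replication measure.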
Shiga inhibitor – Shiga toxin inhibition. Vero cells, Shiga toxin protein synthesis inhibition reporter. inhibition, % at 38.7 µM. hit rate 9.2% among 290,000. AID 2315; in the data active = inhibition mostly above about 28%, no sharp cut-off; inactive = mostly below about 43%; also: 0% is about no effect
CHX counter – counter-screen for Shiga toxin inhibitors: cycloheximide protein synthesis inhibition; cell reporter, cycloheximide protein synthesis inhibition counterscreen; hit rate 12% among 300,000; max response, %; AID 2314; in the data active = max response mostly above about 13%, no sharp cut-off; inactive = mostly below about 14%; also: read at 38.3 µM for the half of the compounds with a filed dose; 0% is about no effect
* marks the source's active call; other numbers are inactive results; ? = inconclusive; / = no result shown; + = active, no number; [ ] = remark or other dose. Unless noted, calls follow the shape of the dose curve; as a rule, active = well fitted inhibition curve with a large enough effect; inconclusive = small, poorly fitted or top-dose-only effect, or another doubt; inactive = no such curve, though single readings can be large or run the other way.

SMILES | HCV inh | Pf growth 96h | Pf growth 48h | HCMV inh | Shiga inhibitor | CHX counter
CC1CCc2nn(CC(=O)N3CCc4ccccc43)cc2C1 (stereo not given) | 12.3% | 10.4µM* | / | 43.9 | -3.7 | -3.8
CCC(C)NC(=O)CSc1ccc(Cl)cc1 (stereo not given) | 11.0% | 3.29µM* | 53.2% | -11.9 | + | 18.3*
O=C(NCc1cccs1)c1ccc(Cl)c(S(=O)(=O)N2CCCC2)c1 | -17.7% | ? | 0.329µM* | -29.7 | -5.5 | 7.8
Cc1ccc(-n2c(C)cc(C(=O)CN3CCOCC3)c2C)cc1 | -15.3% | 46.7% | 41.9% | -19.1 | 85.0* | 46.2*
CCCN(CCC)CCCNC(=O)Cn1cnc2sc(C)c(S(=O)(=O)N3CCC(C)CC3)c2c1=O | 12.8% | 22.3% | -6.6% | 56.0 | -5.1 | -5.1
CCOc1ccc(C(=O)N/N=C/c2c(C)[nH]c(=O)[nH]c2=O)cc1 | / | 17.0% | 5.1% | 8.4 | 16.4 | 7.7
Cc1csc2nc(CSc3ccc(Cl)cc3)cn12 | 8.4% | 3.7µM* | 119.7% | / | 78.5* | 48.9*
CC1(C(=O)NS(=O)(=O)c2cccc(Cl)c2)CCN1C(=O)c1cccc2ccccc12 (stereo not given) | / | / | / | -0.6 | / | /
COc1cc(OC)c(Nc2nc3ccc(C)cc3n3nnnc23)cc1Cl | / | / | / | 17.8 | / | /
Cc1ccc(CSc2nc3ccc(NC(=O)COc4ccccc4)cc3s2)cc1 | / | / | / | 8.5 | / | /
Cc1cc(C(F)(F)F)c(C#N)c(Sc2ccccc2)n1 | 0.1% | -3.8% | -25.3% | 24.9 | 5.0 | 4.1
Oc1c(C=C2N=c3ccccc3=N2)sc(=S)n1C1CCCC1 | -1.4% | ? | 17.0% | -34.8 | 25.2 | 19.0*
CCc1nc2c(OCc3ccc(Cl)cc3Cl)cccn2c1N(C)C(=O)c1ccccc1F | / | / | / | -5.1 | / | /
COC(=O)c1ccc(COc2ccc(C(=O)c3ccccc3)cc2)o1 | -20.1% | 33.5% | 18.8% | 51.3 | 2.0 | 1.4
CC(C)(C)c1cc(C(=O)N2CCc3ccccc32)ccn1 | -25.6% | 10.2%[5.75 µM] | ? | -22.1 | 40.0* | 8.8
Cc1c(C(=O)NC2CCCc3ccccc32)oc2ccc(S(=O)(=O)N3CCCCC3)cc12 (stereo not given) | 6.7% | 1.85µM* | ? | 41.0 | -2.9 | -3.1
CCOC(=O)N1CCN(C(=O)c2cc3c(s2)-c2ccc(Cl)cc2S(=O)(=O)C3)CC1 | -9.1% | -20.9% | 35.5% | -62.0* | 14.8 | 10.8
CCOc1ccc(C=NNC(=O)c2ccc(-n3cnnn3)cc2)cc1 | -5.1% | / | / | -12.1 | / | /
Cc1cc(NC(=O)CSc2ccc3nnc(-c4cccc(F)c4)n3n2)no1 | -4.2% | ? | 1.85µM* | 53.1 | -8.5 | 10.9
C/C(=N\Nc1ccc(Cl)c(C(=O)O)c1)c1ccc[nH]1 | 7.0% | 37.5% | -5.7% | -9.8 | 157.4* | 50.9*
Cc1c(NC(=O)c2cccs2)cccc1C(=O)O | 11.3% | -7.2% | 100.1% | 73.9 | 47.3 | 10.4
COc1ccccc1-n1ccn(CC(=O)Nc2ccc(C)cc2Cl)c(=O)c1=O | 8.7% | 5.0% | -10.6% | -29.2 | / | /
COC(=O)C1=NN(C(=O)c2ccc(C)cc2)C(O)(c2ccc(Cl)cc2)C1 (stereo not given) | 4.2% | 51.3% | 1.6% | / | 3.2 | -1.0
Clc1ccccc1Cc1noc(CN2CCSCC2)n1 | 13.9% | 8.5% | 0.0% | -25.1 | 39.6 | 12.1*
CCN(CC)c1ccc(CNc2nc3ccccc3n2CC)cc1 | ? | 3.4% | 21.8% | ? | -12.8 | 1.5
SMILES | HCV inh | Pf growth 96h | Pf growth 48h | HCMV inh | Shiga inhibitor | CHX counter
Cc1ccc(NC(=O)c2ccc(F)cc2F)cc1NS(C)(=O)=O | 3.3% | 28.3% | 26.7% | ? | 61.4* | 8.1
Cc1ccc(NC(=O)CSc2nnc(Cc3ccccc3)o2)cc1 | 5.8% | 11.7µM* | 96.6% | 59.3 | 11.2 | 4.4
O=C(c1ccc(-c2ccc(Cl)cc2)o1)N1CCN(S(=O)(=O)c2cccs2)CC1 | ? | ? | ? | -60.6* | / | /
O=C1OCc2cc(-n3cccc3)ccc21 | ? | ? | 17.4% | -6.9 | 28.2 | 17.4*
CSc1nsc(/C=C/Nc2ccc(F)cc2)c1C#N | -24.5% | 6.57µM* | -22.8% | 39.8 | 37.6 | 10.0
COc1cc(C(O)c2nc(-c3cccc4cccnc34)cs2)ccc1F (stereo not given) | / | / | / | 58.5 | / | /
Cc1ccccc1C1=NCC(=O)N(CC(=O)NCc2ccco2)c2sc3c(c21)CCCC3 | -1.8% | -10.4% | ? | ? | 32.8 | 15.0*
C=CCn1c(NCc2ccccc2)nc2ccccc21 | -0.4% | 70.4% | 41.6% | 22.2 | 50.5 | 15.5*
Cc1ccc(-n2c(C)cc(C(=O)CN3CCOCC3)c2C)cc1C | -18.1% | 12.7% | -9.8% | 0.0 | 31.8 | 21.1
Cc1noc(C)c1S(=O)(=O)NCCc1csc2nc(-c3ccc(Cl)cc3)nn12 | / | / | / | 39.6 | / | /
COc1ccc(C)cc1N=Nc1ccc(O)c2ncccc12 | ? | ? | 2.62µM* | -100.2* | 33.3 | -1.7
COc1ccc(NC(=O)c2oc3ccccc3c2NC(=O)C2CC2)cc1 | -26.4% | 10.4% | ? | -23.4 | -8.4 | 7.3
COc1ccc([C@]23Cc4ccccc4C(O2)C2=C(CC4(CCCCC4)OC2=O)O3)cc1 | / | ? | ? | / | + | 36.9*
COC(=O)CN=C1OC(=O)N2C(=O)C3=C4[C@@H](C[C@H]5C(=O)N(c6ccccc6)C(=O)[C@H]5[C@H]4[C@@]12Cc1ccccc1)[C@H]1C(=O)N(c2ccccc2)C(=O)[C@H]1[C@H]3C | -3.9% | ? | 11.7µM* | 39.6 | -4.5 | -3.1
CN(C)S(=O)(=O)N1CCN(C(=O)N2CCCCC2)CC1 | -2.2% | / | 6.4% | 38.7 | -7.3 | -3.9
Brc1ccc(-c2noc(CCc3ccccc3)n2)cc1 | 22.0% | / | / | 16.9 | / | /
Cc1ccc(C(=O)Nc2ccc3c(c2)OCO3)cc1S(=O)(=O)N1CCCC1 | ? | 15.3% | ? | 5.2 | 44.7* | 45.9*
c1ccc2c(c1)CCc1c-2nc2ccccc2c1N1CCOCC1 | ? | ? | 14.7µM* | 36.6 | -6.4 | 1.6
CCOc1cc(C(=O)Nc2cccc(-c3nc4ccccc4o3)c2)cc(OCC)c1OCC | / | / | / | 4.5 | / | /
O=C(OCC(=O)N1CCOCC1)c1ccccc1Br | 14.3% | 32.4% | 67.6% | -20.5 | 46.9* | 38.6*
CCc1ccc(-n2nc(C)c3c2NC(=O)CSC3c2ccc(OC)cc2OC)cc1 (stereo not given) | / | / | / | -67.4* | / | /
O=C(Nc1ccc(Cl)cc1)c1cccc(NC2=NC3CS(=O)(=O)CC3S2)c1 (stereo not given) | 2.9% | 33.1% | 24.8% | 17.6 | -3.9 | 1.9
Cc1cc(=O)oc2cc(OCC(=O)NC3CCCC3)ccc12 | ? | -8.0% | 2.3% | 42.4 | -3.7 | -3.1
CCOC(=O)c1c(N)sc(C(=O)Nc2ccccc2F)c1C | -5.6% | -26.5% | 94.8% | 96.6 | 36.8 | 36.7*
COc1ccc(S(=O)(=O)c2nnn(-c3ccc(C)c(Cl)c3)c2C)cc1 | / | / | / | -19.1 | / | /
